Bioassay records deposited in PubChem by several laboratories.
PfHsp90 yeast 2: growth inhibition of PfHsp90-expressing yeast, primary screen, antimalarial PfHsp90 inhibitor project, S. cerevisiae, BacTiter-Glo luminescence, single point, set 2; BacTiter-Glo ATP, 48 h; yeast lacking PDR1 and PDR3 efflux regulators; inhibition, % at 9.4 µM; hit rate 0.32% among 310,000; AID 504621, 2011;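 active = every replicate shows inhibition above about 80%, whatever the replicate mean, limit read from the data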;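 also: 0% = DMSO neutral controls and 100% = 20 µM radicicol positive controls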
NALP3 yeast inh: NALP3 inflammasome inhibitors in reconstituted yeast, primary screen, luminescence, uHTS; AID 2825, 2010; inhibition, % at 10 µM; hit rate 0.39% among 330,000; Yeast reconstituted NLRP3/ASC/caspase-1, beta-gal luminescence, 24 h;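 active = inhibition of 50% or more; inactive = inhibition below 50%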;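 also: plate controls were induced DMSO wells for no effect and uninduced yeast grown without galactose for full effect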
TIM10 inh: growth inhibitors of isogenic TIM10 control yeast, primary screen, counter-screen for tim10-1 yeast inhibitor project, luminescence, uHTS; S. cerevisiae TIM10 strain growth, BacTiter-Glo luminescence, 24 h; inhibition, % at 10 µM; hit rate 1.4% among 330,000; AID 463195, 2010;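 active = inhibition of 40% or more at the single tested concentration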;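 also: wild-type TIM10 isogenic control strain grown at permissive 25 °C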
tim10-1 inh: growth inhibitors of tim10-1 mutant yeast, primary screen, luminescence, uHTS; inhibition, % at 20 µM; S. cerevisiae tim10-1 ts strain growth, BacTiter-Glo, 24 h; hit rate 2.2% among 330,000; AID 463190, 2010;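 active = inhibition of at least 40%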;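 also: mutant grown at 25 °C; 0% = DMSO wells with yeast and 100% = wells holding no yeast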
NALP1 inh: NALP1 inflammasome inhibitors in reconstituted yeast, colorimetric, S. cerevisiae, triplicate retest; hit rate 0.61% among 280,000; inhibition, % at 10 µM; AID 2071, 2009; S. cerevisiae NALP1/ASC/caspase-1 growth, X-gal OD620, 72 h; in the data active = inhibition mostly above about 24%, no sharp cut-off; inactive = mostly below about 32%
tim23-1 inh: growth inhibitors of tim23-1 mutant yeast, primary screen, luminescence, uHTS | inhibition, % at 20 µM | hit rate 1.3% among 330,000 | S. cerevisiae tim23-1 growth, BacTiter-Glo luminescence, 24 h;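 active = growth inhibition of the mutant yeast at or above 50%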;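 also: temperature-sensitive mutant grown at 25 °C; plate controls were DMSO-treated mutant yeast for no effect and medium wells lacking yeast for full effect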
tim10-1 conf: growth inhibitors of tim10-1 mutant yeast, confirmation, single concentration, luminescence, S. cerevisiae; hit rate 56% among 7,400; S. cerevisiae tim10-1 ts strain growth, BacTiter-Glo, 24 h; inhibition, % at 20 µM; AID 463213, 2010; shares compounds with tim10-1 inh;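 active = inhibition of yeast growth at or above a set limit in either of two repeat tests at 20 µM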;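 also: tim10-1 mutant grown at permissive 25 °C to find synthetic lethal compounds; 0% = DMSO yeast wells and 100% = medium wells without yeast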
TIM10 conf: growth inhibitors of wild-type TIM10 yeast, confirmation, counter-screen for tim10-1 synthetic lethality project, single concentration, luminescence, S. cerevisiae; shares compounds with TIM10 inh; S. cerevisiae tim10 strain growth, BacTiter-Glo luminescence, 24 h; inhibition, % at 10 µM; hit rate 63% among 4,600;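 active = inhibition of yeast growth at or above a set limit in either of two replicates at 10 µM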;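 also: this counterscreen used the strain with wild-type TIM10; 0% = yeast with DMSO and 100% = medium wells lacking yeast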
tim23-1 confirm: tim23-1 mutant yeast growth inhibitors, confirmation, luminescence, single concentration; shares compounds with tim23-1 inh; S. cerevisiae tim23-1 growth, BacTiter-Glo luminescence, 24 h; inhibition, % at 20 µM; hit rate 83% among 4,400; AID 463218, 2010;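 active = inhibition above about 39% in either of two replicate wells at 20 µM, limit read from the data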;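 also: temperature-sensitive tim23-1 mutant grown at 25 °C; 0% = DMSO wells with yeast and 100% = medium wells without yeast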
Active calls of the source: *; nt = no result shown. Shown are actives, neighbours in structure and some others; about 4.1% of the full set was active somewhere.

SMILES	PfHsp90 yeast 2	NALP3 yeast inh	TIM10 inh	tim10-1 inh	NALP1 inh	tim23-1 inh	tim10-1 conf	tim23-1 confirm	others
COc1ccc2cc(/C=C/C(=O)c3ccco3)c(Cl)nc2c1	nt	20	46*	45*	4	52*	38*	48*	TIM10 conf=16
CCCCCc1c(C)nc(Nc2nc(C)c3cc(OC)ccc3n2)[nH]c1=O	7	20	16	7	12	9	nt	nt
CC(C)c1ccc(/C=C2\SC(=O)N(CC(=O)NC3CCS(=O)(=O)C3)C2=O)cc1 (stereo not given)	-20	12	7	19	18	18	nt	nt
N/C(=N\OC(=O)c1cccc(Cn2cc(C(F)(F)F)ccc2=O)c1)c1ccc(Cl)cc1	12	-12	3	44*	-7	51*	56*	60*
N#Cc1c(N2CCCC2)nc(N)c2c(N)nc(N3CCCC3)cc12	11	-6	43*	60*	16	81*	54*	89*	TIM10 conf=31*
Cc1[nH]nc2c1C(c1cc(Br)cs1)C(C#N)=C(N)O2 (stereo not given)	-27	19	30	53*	25	61*	35*	45*
COc1cccc2sc(N(CCN(C)C)C(=O)/C=C/c3cccs3)nc12	13	24	-1	14	-7	16	nt	nt
Cc1ccc2nc(N(CCN(C)C)C(=O)c3ccc4c(c3)OCCO4)sc2c1	1	5	3	15	14	0	nt	nt
N#C/C(=C\c1cccc([N+](=O)[O-])c1)C(=O)NCC1CCCO1 (stereo not given)	7	0	57*	57*	-2	77*	52*	72*	TIM10 conf=45*
CSc1nc2ccc(S(N)(=O)=O)cc2s1	-17	0	-4	12	27	10	nt	nt
CCOc1ncccc1C(=O)OCC(=O)NC1CCCCCC1	nt	24	-8	0	nt	19	nt	nt
CCc1cccc(CC)c1NC(=O)/C(C#N)=C/c1ccccc1C(F)(F)F	75	7	57*	41*	20	55*	-7	42*	TIM10 conf=14
O=C(c1ccc(F)cc1)C1CCN(Cc2ccc(F)cc2)CC1	-9	25	-6	-10	6	-6	nt	nt
CCOC(=O)C1CCN(CC(O)COc2ccc(S(=O)(=O)N3CCCC3)cc2[N+](=O)[O-])CC1 (stereo not given)	nt	22	2	6	nt	5	nt	nt
CC[C@@H]1CC=C[C@H]2[C@H]1C(=O)N(Cc1ccccc1)[C@H]2c1cc(C)ccc1F	nt	8	50*	55*	1	51*	35*	54*	TIM10 conf=38*
CCN(CC)S(=O)(=O)c1ccc(N/N=C/c2ccc(OC)c(OC)c2OC)nc1	-37	12	-4	13	18	-1	nt	nt
CC1(C)CC(=O)C2=C(C1)Oc1nc3ccccc3cc1C2C(C#N)C#N (stereo not given)	nt	25	54*	61*	8	63*	59*	68*	TIM10 conf=63*
CSc1nsc(SCC(=O)Nc2ccccc2C(=O)O)n1	9	17	1	19	-108	24	nt	nt
O=C(c1ccc2nc(Cc3cccc(Cl)c3)oc2c1)N1CCC[C@H]1CO	4	2	11	18	21	17	nt	nt
c1ccc(-c2cc3ccccc3[nH]2)cc1	12	10	15	23	34	40	nt	nt
Cc1[nH]c2ccccc2c1C(C[N+](=O)[O-])c1cccc(O)c1 (stereo not given)	nt	3	-1	22	-13	12	nt	nt
Cc1cc(C)c2c(c1)/C(=C/C(=O)c1ccc(Br)s1)C(=O)N2	-22	22	76*	78*	3	74*	69*	70*	TIM10 conf=66*
